Common to all, as to test: DAPPL (digital affinity profiling via proximity ligation, sequencing); 10 mM Tris-HCl pH 7.5, 50 mM NaCl, 1 mM DTT, 4% glycerol, room temperature, 30 min; GST-TFs on glutathione beads, 16-mer random dsDNA library, 0.1% formaldehyde crosslink after washing; high values mean tight binding
The target in assay [1] is T1, FEV (Homo sapiens, UniProt Q99581 1-238).
T1 sequence: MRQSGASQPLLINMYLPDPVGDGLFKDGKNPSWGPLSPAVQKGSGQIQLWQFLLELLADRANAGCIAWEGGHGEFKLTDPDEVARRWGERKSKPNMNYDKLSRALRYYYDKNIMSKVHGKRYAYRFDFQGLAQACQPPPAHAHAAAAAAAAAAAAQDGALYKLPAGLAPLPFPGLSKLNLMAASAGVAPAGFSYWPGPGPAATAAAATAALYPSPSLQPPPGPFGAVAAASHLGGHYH
The following applies: protein: recombinant; tags: N-terminal GST; dsDNA, one strand shown. The gist of the method: (§1)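 In yeast, human transcription factors were expressed with a GST fusion, then pulled down on glutathione beads and given DNA barcodes. Pooled with a tag-only sample, they were exposed to 200 nmole of a 16-mer random double-stranded DNA library (Tris/NaCl/DTT/glycerol buffer, room temperature, 30 min), washed, crosslinked with 0.1% formaldehyde, proximity-ligated using BsaI/T4 ligase for 1 h at 37 °C, PCR-amplified and read on an Illumina NextSeq500. Each hexamer's frequency of reads for a factor, divided by the matching frequency for the tag-only sample, gives the binding signal.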

Assay [2] addresses ETV5 (Homo sapiens, UniProt P41161 1-510). The following applies: protein: recombinant; tags: N-terminal GST; dsDNA, one strand shown. The gist of the method:
as §1

The target of assay [3] is HSF1 (Homo sapiens, UniProt Q00613 1-529). The following applies: protein: recombinant; tags: N-terminal GST; chain copies: 3; dsDNA, one strand shown. The gist of the method:
as §1

Assay [4] deals with T2, SPIC (Homo sapiens, UniProt Q8N5J4 1-248).
T2 sequence: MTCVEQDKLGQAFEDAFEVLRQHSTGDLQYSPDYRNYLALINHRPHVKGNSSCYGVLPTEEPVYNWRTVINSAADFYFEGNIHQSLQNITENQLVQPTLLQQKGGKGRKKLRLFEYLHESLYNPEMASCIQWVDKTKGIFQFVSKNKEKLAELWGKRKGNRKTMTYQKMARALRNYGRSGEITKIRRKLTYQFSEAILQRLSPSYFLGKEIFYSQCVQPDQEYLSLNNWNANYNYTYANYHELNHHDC
The following applies: protein: recombinant; tags: N-terminal GST; dsDNA, one strand shown. In a few lines: as §1

Assay [5] has as its target ELF4 (Homo sapiens, UniProt Q99607 1-663). The following applies: protein: recombinant; tags: N-terminal GST; dsDNA, one strand shown. The gist of the method: as §1
The target in assay [6] is T3, ELK4 (Homo sapiens, UniProt P28324-2 1-405).
T3 sequence: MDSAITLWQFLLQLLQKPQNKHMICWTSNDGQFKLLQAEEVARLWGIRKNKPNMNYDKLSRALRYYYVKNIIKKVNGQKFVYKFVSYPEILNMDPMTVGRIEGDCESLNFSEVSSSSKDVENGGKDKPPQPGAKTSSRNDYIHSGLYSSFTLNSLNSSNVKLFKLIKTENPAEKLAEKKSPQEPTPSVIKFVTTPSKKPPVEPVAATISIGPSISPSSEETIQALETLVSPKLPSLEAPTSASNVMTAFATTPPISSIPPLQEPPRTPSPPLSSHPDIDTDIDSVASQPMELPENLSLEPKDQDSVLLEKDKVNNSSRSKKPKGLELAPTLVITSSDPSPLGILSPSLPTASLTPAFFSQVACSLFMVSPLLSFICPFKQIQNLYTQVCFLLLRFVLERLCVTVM
The following applies: protein: recombinant; tags: N-terminal GST; dsDNA, one strand shown. In a few lines: as §1

Assay [7] concerns the target T4, ETV2 (Homo sapiens, UniProt O00321 1-342).
T4 sequence: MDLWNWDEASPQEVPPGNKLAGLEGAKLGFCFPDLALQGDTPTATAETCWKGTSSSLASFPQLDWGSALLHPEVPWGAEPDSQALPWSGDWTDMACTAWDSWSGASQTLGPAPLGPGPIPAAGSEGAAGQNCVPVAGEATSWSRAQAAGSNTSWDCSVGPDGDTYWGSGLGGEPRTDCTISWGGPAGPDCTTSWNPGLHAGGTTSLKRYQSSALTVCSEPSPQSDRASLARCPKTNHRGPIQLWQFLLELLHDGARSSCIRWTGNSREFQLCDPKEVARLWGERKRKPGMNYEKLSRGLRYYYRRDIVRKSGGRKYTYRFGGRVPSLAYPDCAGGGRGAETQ
The following applies: protein: recombinant; tags: N-terminal GST; dsDNA, one strand shown. In a few lines:
as §1

The target in assay [8] is T5, ELF3 (Homo sapiens, UniProt P78545 1-371).
T5 sequence: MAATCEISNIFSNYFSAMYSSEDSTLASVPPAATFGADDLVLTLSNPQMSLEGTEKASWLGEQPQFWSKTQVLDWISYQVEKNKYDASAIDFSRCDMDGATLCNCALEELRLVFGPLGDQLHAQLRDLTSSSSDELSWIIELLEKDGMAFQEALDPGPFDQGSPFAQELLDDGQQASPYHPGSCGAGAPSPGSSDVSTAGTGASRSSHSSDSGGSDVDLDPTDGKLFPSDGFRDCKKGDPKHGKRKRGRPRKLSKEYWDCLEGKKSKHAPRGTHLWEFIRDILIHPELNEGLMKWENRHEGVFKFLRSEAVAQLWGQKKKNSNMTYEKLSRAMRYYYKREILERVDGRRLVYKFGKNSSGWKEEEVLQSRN
The following applies: protein: recombinant; tags: N-terminal GST; dsDNA, one strand shown. The gist of the method: as §1

Assay [9] addresses CRX (Homo sapiens, UniProt O43186 1-299). The following applies: protein: recombinant; tags: N-terminal GST; dsDNA, one strand shown. The gist of the method:
as §1

The target in assay [10] is ETV1 (Homo sapiens, UniProt P50549 1-477). The following applies: protein: recombinant; tags: N-terminal GST; dsDNA, one strand shown. In a few lines:
as §1

Drawing on publication PMC7862700, “An all-to-all approach to the identification of sequence-specific readers for epigenetic DNA modifications on cytosine”, this text covers binding signal for seven sequences.

ETV1, sequence (P50549 whole entry): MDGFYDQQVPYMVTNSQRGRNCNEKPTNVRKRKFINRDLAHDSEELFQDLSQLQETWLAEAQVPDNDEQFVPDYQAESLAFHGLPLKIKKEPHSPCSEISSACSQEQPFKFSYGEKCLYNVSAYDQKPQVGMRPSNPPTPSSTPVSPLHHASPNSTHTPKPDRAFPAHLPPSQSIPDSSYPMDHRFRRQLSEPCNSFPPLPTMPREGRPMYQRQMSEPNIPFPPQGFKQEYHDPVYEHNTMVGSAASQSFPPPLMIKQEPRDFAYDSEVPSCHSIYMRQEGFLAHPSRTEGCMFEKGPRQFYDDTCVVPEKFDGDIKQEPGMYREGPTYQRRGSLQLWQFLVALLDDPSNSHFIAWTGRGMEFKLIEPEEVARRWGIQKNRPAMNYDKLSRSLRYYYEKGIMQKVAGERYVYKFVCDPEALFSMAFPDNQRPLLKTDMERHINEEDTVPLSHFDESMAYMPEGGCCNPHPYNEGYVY
ETV5, sequence (P41161 whole entry): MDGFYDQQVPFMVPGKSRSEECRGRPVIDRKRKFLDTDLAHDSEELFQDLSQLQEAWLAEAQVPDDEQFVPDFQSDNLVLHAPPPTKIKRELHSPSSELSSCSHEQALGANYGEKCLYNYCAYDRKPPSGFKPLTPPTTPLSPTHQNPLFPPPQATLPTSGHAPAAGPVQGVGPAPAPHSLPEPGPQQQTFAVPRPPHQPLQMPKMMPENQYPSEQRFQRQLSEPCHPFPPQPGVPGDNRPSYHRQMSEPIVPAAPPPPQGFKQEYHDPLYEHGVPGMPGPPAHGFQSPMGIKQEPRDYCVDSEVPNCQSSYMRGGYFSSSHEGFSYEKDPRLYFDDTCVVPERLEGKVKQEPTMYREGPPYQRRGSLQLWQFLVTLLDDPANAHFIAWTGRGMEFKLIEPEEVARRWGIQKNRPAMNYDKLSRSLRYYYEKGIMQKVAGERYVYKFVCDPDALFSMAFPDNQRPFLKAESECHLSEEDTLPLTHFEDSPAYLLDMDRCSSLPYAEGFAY
ELF4, sequence (Q99607 whole entry): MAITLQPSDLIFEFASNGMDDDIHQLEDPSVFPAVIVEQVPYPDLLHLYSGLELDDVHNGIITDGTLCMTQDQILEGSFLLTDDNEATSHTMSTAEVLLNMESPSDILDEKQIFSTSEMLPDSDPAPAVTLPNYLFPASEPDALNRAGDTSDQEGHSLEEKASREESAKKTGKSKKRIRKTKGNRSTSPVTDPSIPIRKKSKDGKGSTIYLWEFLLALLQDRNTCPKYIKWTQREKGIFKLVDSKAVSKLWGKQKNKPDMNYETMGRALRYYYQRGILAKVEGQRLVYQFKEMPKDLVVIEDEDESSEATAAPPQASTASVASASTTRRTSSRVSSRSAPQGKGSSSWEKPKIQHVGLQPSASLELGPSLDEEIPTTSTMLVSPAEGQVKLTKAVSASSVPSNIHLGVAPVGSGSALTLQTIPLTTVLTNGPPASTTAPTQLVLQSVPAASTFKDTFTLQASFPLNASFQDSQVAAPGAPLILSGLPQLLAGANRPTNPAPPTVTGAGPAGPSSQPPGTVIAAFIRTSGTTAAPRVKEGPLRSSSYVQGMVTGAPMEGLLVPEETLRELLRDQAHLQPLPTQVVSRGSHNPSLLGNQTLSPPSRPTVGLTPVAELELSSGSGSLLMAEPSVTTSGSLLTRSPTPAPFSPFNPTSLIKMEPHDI
HSF1, sequence (Q00613 whole entry): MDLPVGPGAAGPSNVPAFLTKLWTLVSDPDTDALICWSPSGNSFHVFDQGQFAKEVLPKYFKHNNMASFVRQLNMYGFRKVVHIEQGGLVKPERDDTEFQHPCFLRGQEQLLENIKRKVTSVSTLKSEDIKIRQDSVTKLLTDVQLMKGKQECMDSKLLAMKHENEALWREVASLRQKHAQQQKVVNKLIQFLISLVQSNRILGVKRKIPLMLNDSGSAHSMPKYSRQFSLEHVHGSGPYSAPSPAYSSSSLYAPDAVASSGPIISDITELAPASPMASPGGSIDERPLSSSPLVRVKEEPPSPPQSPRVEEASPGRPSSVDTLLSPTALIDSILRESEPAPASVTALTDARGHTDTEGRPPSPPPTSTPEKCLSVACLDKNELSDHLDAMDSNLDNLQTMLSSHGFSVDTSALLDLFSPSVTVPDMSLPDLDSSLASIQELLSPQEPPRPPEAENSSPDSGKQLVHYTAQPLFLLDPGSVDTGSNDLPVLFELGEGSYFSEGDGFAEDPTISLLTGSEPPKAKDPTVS
CRX, sequence (O43186 whole entry): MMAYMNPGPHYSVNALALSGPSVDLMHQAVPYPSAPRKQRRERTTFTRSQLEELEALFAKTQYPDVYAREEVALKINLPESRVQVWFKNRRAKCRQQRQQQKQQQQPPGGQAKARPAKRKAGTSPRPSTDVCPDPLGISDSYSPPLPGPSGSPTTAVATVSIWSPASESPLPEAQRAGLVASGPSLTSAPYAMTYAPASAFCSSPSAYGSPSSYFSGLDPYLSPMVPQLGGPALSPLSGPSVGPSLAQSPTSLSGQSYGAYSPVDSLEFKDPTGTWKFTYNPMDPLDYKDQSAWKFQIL

Consider GTGCTT, for which the binding signal in assay [1] is 1.25 fold enrichment (6-mer frequency, TF over GST control); in assay [2] it was 1.19 fold enrichment (6-mer frequency, TF over GST control); in assay [3], 1.05 fold enrichment (6-mer frequency, TF over GST control); in assay [4] it was 1.46 fold enrichment (6-mer frequency, TF over GST control); in assay [5], 1.27 fold enrichment (6-mer frequency, TF over GST control); in assay [6] it was 1.1 fold enrichment (6-mer frequency, TF over GST control). Further, the binding signal in [7] was 1.41 fold enrichment (6-mer frequency, TF over GST control); in assay [8] it was 1.14 fold enrichment (6-mer frequency, TF over GST control); in assay [9], 1.14 fold enrichment (6-mer frequency, TF over GST control); in assay [10], 1.16 fold enrichment (6-mer frequency, TF over GST control).
For TTCGTC, the binding signal was 1.21 fold enrichment (6-mer frequency, TF over GST control) in assay [1]; 1.33 fold enrichment (6-mer frequency, TF over GST control) in assay [2]; 1.25 fold enrichment (6-mer frequency, TF over GST control) in assay [3]; 1.23 fold enrichment (6-mer frequency, TF over GST control) in [4]; 1.29 fold enrichment (6-mer frequency, TF over GST control) in assay [5]; 1.41 fold enrichment (6-mer frequency, TF over GST control) in [6]. Moreover, the binding signal in [7] was 1.33 fold enrichment (6-mer frequency, TF over GST control); in assay [8], 1.39 fold enrichment (6-mer frequency, TF over GST control); in assay [9] it was 1.09 fold enrichment (6-mer frequency, TF over GST control); in [10], 1.26 fold enrichment (6-mer frequency, TF over GST control).
Consider CTTCAT, for which the binding signal was 1.46 fold enrichment (6-mer frequency, TF over GST control) in assay [1]; 1.49 fold enrichment (6-mer frequency, TF over GST control) in [2]; 1.34 fold enrichment (6-mer frequency, TF over GST control) in [3]; 1.36 fold enrichment (6-mer frequency, TF over GST control) in assay [4]; 1.4 fold enrichment (6-mer frequency, TF over GST control) in assay [5]; 1.53 fold enrichment (6-mer frequency, TF over GST control) in assay [6]. In addition, the binding signal in assay [7] is 1.39 fold enrichment (6-mer frequency, TF over GST control); in assay [8], 1.56 fold enrichment (6-mer frequency, TF over GST control); in assay [9], 1.3 fold enrichment (6-mer frequency, TF over GST control); in assay [10], 1.5 fold enrichment (6-mer frequency, TF over GST control).
As for ATTGAC, the binding signal in assay [1] was 1.18 fold enrichment (6-mer frequency, TF over GST control); in assay [2], 1.17 fold enrichment (6-mer frequency, TF over GST control); in assay [3], 1.01 fold enrichment (6-mer frequency, TF over GST control); in assay [4], 1.11 fold enrichment (6-mer frequency, TF over GST control); in assay [5], 1.15 fold enrichment (6-mer frequency, TF over GST control); in [6], 1.34 fold enrichment (6-mer frequency, TF over GST control). The binding signal in assay [7] is 1.38 fold enrichment (6-mer frequency, TF over GST control); in assay [8], 1.19 fold enrichment (6-mer frequency, TF over GST control); in [9], 1.11 fold enrichment (6-mer frequency, TF over GST control); in [10], 1.1 fold enrichment (6-mer frequency, TF over GST control).
On to TAGCTC, for which the binding signal in assay [1] was 1.19 fold enrichment (6-mer frequency, TF over GST control); in assay [2] it was 1.25 fold enrichment (6-mer frequency, TF over GST control); in assay [3], 1.24 fold enrichment (6-mer frequency, TF over GST control); in assay [4], 1.19 fold enrichment (6-mer frequency, TF over GST control); in assay [5], 1.22 fold enrichment (6-mer frequency, TF over GST control); in assay [6], 1.26 fold enrichment (6-mer frequency, TF over GST control). In addition, the binding signal was 1.37 fold enrichment (6-mer frequency, TF over GST control) in assay [7]; 1.17 fold enrichment (6-mer frequency, TF over GST control) in assay [8]; 1.46 fold enrichment (6-mer frequency, TF over GST control) in assay [9]; 1.21 fold enrichment (6-mer frequency, TF over GST control) in assay [10].
For TCCAAG, the binding signal is 1.03 fold enrichment (6-mer frequency, TF over GST control) in assay [1]; 1.07 fold enrichment (6-mer frequency, TF over GST control) in [2]; 1.23 fold enrichment (6-mer frequency, TF over GST control) in [3]; 1.11 fold enrichment (6-mer frequency, TF over GST control) in assay [4]; 1.07 fold enrichment (6-mer frequency, TF over GST control) in assay [5]; 1.04 fold enrichment (6-mer frequency, TF over GST control) in [6]. For the same sequence, the binding signal in assay [7] was 1.19 fold enrichment (6-mer frequency, TF over GST control); in [8] it was 1.11 fold enrichment (6-mer frequency, TF over GST control); in assay [9], 1.2 fold enrichment (6-mer frequency, TF over GST control); in assay [10], 1.13 fold enrichment (6-mer frequency, TF over GST control).
For CCCATA, the binding signal in assay [1] was 1.24 fold enrichment (6-mer frequency, TF over GST control); in assay [2], 1.23 fold enrichment (6-mer frequency, TF over GST control); in assay [3], 1.14 fold enrichment (6-mer frequency, TF over GST control); in assay [4], 1.31 fold enrichment (6-mer frequency, TF over GST control); in [5], 1.32 fold enrichment (6-mer frequency, TF over GST control); in assay [6], 1.06 fold enrichment (6-mer frequency, TF over GST control). Further, the binding signal is 1.3 fold enrichment (6-mer frequency, TF over GST control) in assay [7]; 1.33 fold enrichment (6-mer frequency, TF over GST control) in assay [8]; 1.24 fold enrichment (6-mer frequency, TF over GST control) in assay [9]; 1.24 fold enrichment (6-mer frequency, TF over GST control) in assay [10].
